D2 ag-1 – HTS Assay for Allosteric Agonists of the Human D2 Dopamine Receptor: Primary Screen for Agonists; D(2) dopamine receptor (Homo sapiens), P14416; HEK293 T-REx D2 cells, calcium flux agonist mode; activation, % at 2 µM; actives 0.53% (n = 340,000);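 active = activation over 3 SD above normal in the single-dose calcium agonist read, cut at about 30% in these data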
Target sequence (P14416 whole entry, looked up): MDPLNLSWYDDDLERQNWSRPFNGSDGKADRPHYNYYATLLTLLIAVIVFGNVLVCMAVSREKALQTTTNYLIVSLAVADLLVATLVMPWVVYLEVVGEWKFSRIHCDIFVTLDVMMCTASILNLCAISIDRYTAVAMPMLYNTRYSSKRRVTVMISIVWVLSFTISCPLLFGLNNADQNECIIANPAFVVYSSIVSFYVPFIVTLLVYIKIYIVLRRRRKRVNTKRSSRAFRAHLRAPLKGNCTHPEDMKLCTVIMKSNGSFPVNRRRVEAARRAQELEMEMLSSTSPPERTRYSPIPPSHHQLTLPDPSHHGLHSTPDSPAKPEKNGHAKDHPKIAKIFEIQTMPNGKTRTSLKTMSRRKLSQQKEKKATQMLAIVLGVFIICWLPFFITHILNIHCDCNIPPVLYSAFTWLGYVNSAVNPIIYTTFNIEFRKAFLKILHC
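Agonism scored from kinetic calcium signal (1 read/sec, 180 s) following compound pin transfer, after a 10 s baseline. Cells: HEK293 Trex line expressing inducible D2 receptor coupled to calcium, dye-loaded after overnight culture at 30 C.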
D2 antag – HTS Assay for Allosteric Antagonists of the Human D2 Dopamine Receptor: Primary Screen for Antagonists | inhibition, % at 10 µM | actives 2% (n = 340,000) | HEK293 TREx D2 cells, calcium flux, dopamine EC80 | D(2) dopamine receptor (Homo sapiens), P14416; in the data active = inhibition above about 30%; inactive = below that, where a call was filed
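Tetracycline-induced HEK293 TREx cells expressing D2 receptor forced-coupled to calcium signalling, loaded with no-wash calcium dye. Compounds added and calcium flux read 180 s, then dopamine added at EC80 and read a further 180 s.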
D2 ag-2 – Beta-Arrestin HTS for Positive Allosteric Modulators of the Human D2 Dopamine Receptor: Agonists | activation, % (no concentration beside the values) | DiscoveRx PathHunter D2 beta-arrestin, luminescence, 90 min; 100% = 57 uM dopamine signal | AID 624465, 2012 | actives 0.084% (n = 360,000); in the data active = activation above about 40%; inconclusive = between about 15% and that limit
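DiscoveRx PathHunter D2 beta-arrestin cells (2,100/well) attached overnight, then compound-stimulated 90 min at 37 C in HBSS/10 mM HEPES/0.1% Tween-20 buffer; beta-galactosidase complementation read by luminescence after 1 h at ambient temperature. Dopamine 57 uM final (EC100) as control.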
D2 PAM-1 – Beta-Arrestin HTS for Positive Allosteric Modulators of the Human D2 Dopamine Receptor: Potentiators; D(2) dopamine receptor (Homo sapiens), P14416; DiscoveRx D2 beta-arrestin cells, luminescence, 90 min; 100% = 57 uM dopamine signal; potentiation, % (no concentration beside the values); actives 0.23% (n = 360,000); AID 624464, 2012; in the data active = potentiation above about 50%; inconclusive = mostly about 30% to 49%
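PathHunter beta-arrestin assay in DiscoveRx D2 cells. Compounds were added with an EC20 of dopamine (50 nM final) for 90 min at 37 deg C. Luminescence was read 1 h after detection reagent, with 57 uM dopamine as the EC100 control.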
D2 PAM-2 – HTS Assay for Positive Allosteric Modulators of the Human D2 Dopamine Receptor: Primary Screen for Potentiators | D(2) dopamine receptor (Homo sapiens), P14416 | potentiation, % at 10 µM | HEK293 T-REx D2, calcium flux, EC20 dopamine potentiation | actives 0.34% (n = 340,000) | AID 485347, 2010;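 active = potentiation over 3 SD above the plate norm, cut at about 30% in these data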
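Cells plated with tetracycline inducer and held overnight at 30 C; calcium dye loaded 30–90 min at room temperature; baseline taken, compound added and read 180 s; EC20 dopamine then added and read 180 s.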
Of the large screens only hits and unclear results are named; the others gave an inactive call. This is a sample that favours compounds with a hit; in the whole collection about 2.4% have one here.

Cc1cccc(NC(=O)CSc2c(C)cnc3c2c(=O)n(C)c(=O)n3C)c1C	none (no result: D2 antag, D2 ag-2, D2 PAM-1)
COc1ccc(CCNC(=O)CSc2nc3ccccc3o2)cc1	D2 antag 39
CCCCn1ccc(O)c(Cc2ccc(F)cc2)c1=O	none
COc1ccccc1NC(=O)c1ccc2nc(C)c(C)nc2c1	none
Cc1cc(N2CCN(C)CC2)nc2ccc(NC(=S)NCCCN3CCc4ccccc4C3)cc12	D2 antag 34
O=C(COC(=O)CCNS(=O)(=O)c1ccc(Cl)cc1)NCc1ccccc1	none (no result: D2 ag-1, D2 antag, D2 PAM-2)
C=C(C)C(=O)Nc1cccc(C2=NOC3(C2)C[C@H](C(N)=O)N(C(=O)COc2ccc(Cl)cc2)C3)c1 (stereo partly specified)	D2 antag 35
CC1=C(C(=O)OC2CCCC2)C(c2ccccc2C(F)(F)F)CC(=O)N1 (stereo unspecified)	none (no result: D2 antag, D2 ag-2, D2 PAM-1)
CC(=O)Nc1ccc(N=Cc2c(O)c(C(=O)Nc3ccccc3)cc3ccccc23)cc1	D2 ag-1 65
O=C(NCc1ccccc1)c1cc(C2CCCCN2S(=O)(=O)c2cccs2)on1 (stereo unspecified)	none (no result: D2 ag-1, D2 antag, D2 PAM-2)
COc1ccccc1N1CCN(C(=O)C2CC=CCC2C(=O)O)CC1 (stereo unspecified)	D2 antag 32.9
CCCCCC(=O)N1C[C@H](O)[C@@H](n2cc(-c3ccc(F)cc3)nn2)C[C@@H]1c1ccc(OC)cc1	none (no result: D2 ag-1, D2 antag, D2 PAM-2)
CN(C(=O)CCl)C1CCCc2ccccc21 (stereo unspecified)	D2 PAM-2 34.4
CCOC(=O)c1c(C)[nH]c(N=Nc2cccc(C)c2)c1C	D2 antag 33
COc1cccc(NC(=O)CCc2nnc3n(CC(C)C)c(=O)c4ccccc4n23)c1	none (no result: D2 antag, D2 ag-2, D2 PAM-1)
Cc1ccn(CC(C)C(=O)O)n1 (stereo unspecified)	D2 antag 34
O=C1N(Cc2ccccc2F)c2ccccc2C12OCCCO2	D2 PAM-2 39.7
CCOC(=O)c1sc(NC(=O)Nc2ccc(Cl)cc2)cc1C	D2 antag 38.0 (no result: D2 ag-1)
Cc1noc(C)c1S(=O)(=O)NCCN1CCN(c2ccccc2)CC1	D2 ag-1 31.3, D2 antag 32.6
CCCCOc1ccc(Cc2c(COCC)[nH]c(=S)[nH]c2=O)cc1	D2 antag 35
CC(=O)Nc1ccc(N2Cc3ccccc3C2)cc1	D2 PAM-1 51.6
CCN(CC)C(=O)c1ccc(C)c(Br)c1	D2 antag 31.3
O=C(C[C@H]1C[C@@H]2c3cc(NC(=O)Nc4ccccc4)ccc3O[C@@H]2[C@@H](CO)O1)NCC1CC1	none (no result: D2 ag-1, D2 antag, D2 PAM-2)
Cc1c2ccccc2nc2c(F)c(NC(C)C)c(F)c(F)c12	D2 ag-1 44.8
NC(=O)c1cccc([N+](=O)[O-])c1	none
COc1ccccc1N1CCN(C2CCCN(Cc3cc(F)cc(F)c3)C2)CC1 (stereo unspecified)	D2 antag 41
CC(=O)c1ccc2c(c1)N(Cc1ccccc1Cl)C(=O)C(C)S2 (stereo unspecified)	none (no result: D2 ag-1, D2 antag, D2 PAM-2)
Cc1ccc(/C=C/C(=O)Nc2nccs2)o1	D2 PAM-1 53
CN1CCN(C(=O)c2ccccc2NC(=O)c2cccs2)CC1	D2 antag 37
O=C(O)c1ccccc1-c1nc2ccccc2[nH]1	none
COc1ccc(Cc2c(C)nn(-c3nc(C)c(C(=O)Nc4ccc(C)cc4C)s3)c2C)cc1	none (no result: D2 antag, D2 ag-2, D2 PAM-1)
c1cc2c(cc1C1=Nn3c(nnc3C3CCCCC3)SC1)OCO2	D2 antag 33
CC1CCN(C(=O)c2ccc(Br)c(S(=O)(=O)N3CCOCC3)c2)CC1	none
